We go through eight molecules from PubChem BioAssay (NCI).

The panel holds about 83,000 compounds, 20% with a hit somewhere; the sample as a whole holds those more often.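 The endpoint reported here, percent growth, reads 100 for growth as untreated, 0 for no net growth and -100 for all cells dead.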 A number with no mark means an inactive call. Activity calls are given as the source filed them. The calls were made as follows: active = growth percent below 10; inactive = the rest.

The experiment relates to MDA-MB-468 breast. Put plainly: NCI-60 one-dose screen, 48 h (100 = growth as untreated, 0 = no growth, -100 = all killed). The conditions noted are these: 10 µM unless noted.
Consider `Cc1ccc(S(=O)(=O)NCN2C(=O)c3ccccc3C2=O)cc1`, for which the growth was 93.6%.
To `Cn1ccnc1C(=O)/C=C/c1ccc(NC(=O)Nc2ccccc2)cc1` belongs -45.8% (active); to `CCOc1ccc(/C=N/Nc2cc(C)nc3ccc(Cl)cc23)cc1`, -9.24% (active).
To `O=C(c1ccc(Br)cc1)C(Br)C(c1ccc(Cl)cc1)C(c1ccccc1)[N+](=O)[O-]` (stereo not drawn) belongs 80.7%; to `O=C(CSc1nnc(-c2ccc3nc(-c4ccccc4)[nH]c3c2)o1)Nc1ccc(C(=O)/C=C/c2ccccc2)cc1`, 112%.
Consider `Oc1cccc(Nc2nccc(-c3ccc4ccccc4c3)n2)c1`, for which the growth is 15.6%.
The same measure for `CCN(CC)c1ccc(/C=C/C(=O)c2cccc(NS(C)(=O)=O)c2)cc1`: 35.4%.
Regarding `O=C1C=Cc2ccccc2/C1=C/c1nc(-c2ccccc2)oc1O`, the growth is 88.6%.
